The sample as a whole holds a higher share of the strongest signals than the screen did.
Experiments:
Assay in all cases: glycan array binding signal (z-score within array); higher = stronger binding
Conditions in all cases: glycan notation: IUPAC condensed, linker removed
[1] = molecular target: Fuc(a1-2)Gal(b1-3)GlcNAc(b1-3)[Neu5Ac(a2-6)Gal(b1-4)GlcNAc(b1-6)]Gal(b1-4)Glc
Procedure, shortened: (§1)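 The binding signal is a Z-score computed within each array. Data were drawn from 3228 arrays in the Consortium for Functional Glycomics database, restricted to those with a known protein sequence. Scores were averaged over arrays of the same protein sequence at different concentrations or buffers, and over linkers, and negative values can be taken as non-binding.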

[2] = molecular target: Fuc(a1-2)Gal(b1-3)[Fuc(a1-4)]GlcNAc(b1-2)Man(a1-3)[Fuc(a1-2)Gal(b1-3)[Fuc(a1-4)]GlcNAc(b1-2)Man(a1-6)]Man(b1-4)GlcNAc(b1-4)[Fuc(a1-6)]GlcNAc(b1-4)[Fuc(a1-6)]GlcNAc
Procedure, shortened: as §1

[3] = molecular target: Fuc(a1-2)[Gal(a1-3)]Gal(b1-3)GlcNAc(b1-2)Man(a1-3)[Fuc(a1-2)[Gal(a1-3)]Gal(b1-3)GlcNAc(b1-2)Man(a1-6)]Man(b1-4)GlcNAc(b1-4)GlcNAc
Procedure, shortened: as §1

[4] = molecular target: Fuc(a1-2)[Gal(a1-3)]Gal(b1-4)GlcNAc
Procedure, shortened: as §1

[5] = molecular target: Fuc(a1-2)[Gal(a1-3)]Gal(b1-4)GlcNAc(b1-2)Man(a1-3)[Fuc(a1-2)[Gal(a1-3)]Gal(b1-4)GlcNAc(b1-2)Man(a1-6)]Man(b1-4)GlcNAc(b1-4)GlcNAc
Procedure, shortened: as §1

[6] = molecular target: Fuc(a1-2)[Gal(a1-3)]Gal(b1-4)GlcNAc(b1-3)GalNAc
Procedure, shortened: as §1

[7] = molecular target: Fuc(a1-2)[Gal(a1-3)]Gal(b1-4)[Fuc(a1-3)]GlcNAc
Procedure, shortened: as §1

[8] = molecular target: Fuc(a1-2)[GalNAc(a1-3)]Gal(b1-3)GalNAc(a1-3)[Fuc(a1-2)]Gal(b1-4)GlcNAc
Procedure, shortened: as §1

[9] = molecular target: Fuc(a1-2)[GalNAc(a1-3)]Gal(b1-3)GalNAc(b1-3)Gal(a1-4)Gal(b1-4)Glc
Procedure, shortened: as §1

[10] = molecular target: Fuc(a1-2)[GalNAc(a1-3)]Gal(b1-4)GlcNAc(b1-3)Gal(b1-4)GlcNAc(b1-3)Gal(b1-4)GlcNAc
Procedure, shortened: as §1

[11] = molecular target: Fuc(a1-2)[GalNAc(a1-3)]Gal(b1-4)GlcNAc(b1-6)GalNAc
Procedure, shortened: as §1

[12] = molecular target: Fuc(a1-3)[Gal(b1-4)]GlcNAc(b1-2)Man
Procedure, shortened: as §1

[13] = molecular target: Fuc(a1-3)[Gal3S(b1-4)]GlcNAc6S
Procedure, shortened: as §1

Gal(a1-3)Gal(b1-4)Glc = molecular target: Gal(a1-3)Gal(b1-4)Glc
Procedure, shortened: as §1

Gal(a1-4)Gal(b1-4)Glc = molecular target: Gal(a1-4)Gal(b1-4)Glc
Procedure, shortened: as §1

[14] = molecular target: Gal(b1-3)GlcNAc(a1-6)Gal(b1-4)GlcNAc
Procedure, shortened: as §1

[15] = molecular target: Gal(b1-3)GlcNAc(b1-2)Man(a1-3)[Gal(b1-3)GlcNAc(b1-2)Man(a1-6)]Man(b1-4)GlcNAc(b1-4)[Fuc(a1-6)]GlcNAc
Procedure, shortened: as §1

[16] = molecular target: Gal(b1-4)GlcNAc(b1-2)Man(a1-3)[Gal(b1-4)GlcNAc(b1-2)Man(a1-6)][GlcNAc(b1-4)]Man(b1-4)GlcNAc(b1-4)[Fuc(a1-6)]GlcNAc
Procedure, shortened: as §1

[17] = molecular target: Gal(b1-4)GlcNAc(b1-2)Man(a1-6)Man(b1-4)GlcNAc(b1-4)GlcNAc
Procedure, shortened: as §1

[18] = molecular target: Gal(b1-4)GlcNAc(b1-3)Gal(b1-4)GlcNAc
Procedure, shortened: as §1

[19] = molecular target: Gal(b1-4)GlcNAc(b1-3)Gal(b1-4)GlcNAc(b1-3)Gal(b1-4)GlcNAc(b1-2)Man(a1-3)[Gal(b1-4)GlcNAc(b1-3)Gal(b1-4)GlcNAc(b1-3)Gal(b1-4)GlcNAc(b1-2)Man(a1-6)]Man(b1-4)GlcNAc(b1-4)GlcNAc
Procedure, shortened: as §1

[20] = molecular target: Gal(b1-4)GlcNAc(b1-3)Gal(b1-4)GlcNAc(b1-3)Gal(b1-4)GlcNAc(b1-3)Gal(b1-4)GlcNAc(b1-3)Gal(b1-4)GlcNAc(b1-2)[Gal(b1-4)GlcNAc(b1-3)Gal(b1-4)GlcNAc(b1-3)Gal(b1-4)GlcNAc(b1-3)Gal(b1-4)GlcNAc(b1-3)Gal(b1-4)GlcNAc(b1-6)]Man(a1-6)[Gal(b1-4)GlcNAc(b1-3)Gal(b1-4)GlcNAc(b1-3)Gal(b1-4)GlcNAc(b1-3)Gal(b1-4)GlcNAc(b1-3)Gal(b1-4)GlcNAc(b1-2)Man(a1-3)]Man(b1-4)GlcNAc(b1-4)[Fuc(a1-6)]GlcNAc
Procedure, shortened: as §1

[21] = molecular target: Gal(b1-4)GlcNAc(b1-6)GalNAc
Procedure, shortened: as §1

Gal3S4S(b1-4)GlcNAc = molecular target: Gal3S4S(b1-4)GlcNAc
Procedure, shortened: as §1

[22] = molecular target: GalNAc(a1-3)GalNAc(b1-3)Gal(a1-4)Gal(b1-4)GlcNAc
Procedure, shortened: as §1

[23] = molecular target: GalNAc(b1-3)Gal(a1-4)Gal(b1-4)GlcNAc
Procedure, shortened: as §1

GalNAc(b1-4)GlcNAc = molecular target: GalNAc(b1-4)GlcNAc
Procedure, shortened: as §1

[24] = molecular target: GalNAc(b1-4)GlcNAc(b1-2)Man
Procedure, shortened: as §1

[25] = molecular target: GalNAc(b1-4)GlcNAc(b1-3)GalNAc(b1-4)GlcNAc
Procedure, shortened: as §1

GalNAc(b1-4)GlcNAc6S = molecular target: GalNAc(b1-4)GlcNAc6S
Procedure, shortened: as §1

GlcA(b1-6)Gal = molecular target: GlcA(b1-6)Gal
Procedure, shortened: as §1

[26] = molecular target: GlcNAc(a1-4)Gal(b1-4)GalNAc
Procedure, shortened: as §1

[27] = molecular target: GlcNAc(a1-4)Gal(b1-4)GlcNAc(b1-3)Gal(b1-4)GlcNAc
Procedure, shortened: as §1

[28] = molecular target: GlcNAc(b1-2)Gal(b1-3)GalNAc
Procedure, shortened: as §1

[29] = molecular target: GlcNAc(b1-2)[GlcNAc(b1-6)]Man(a1-6)[GlcNAc(b1-2)Man(a1-3)]Man(b1-4)GlcNAc(b1-4)GlcNAc
Procedure, shortened: as §1

[30] = molecular target: GlcNAc(b1-2)[GlcNAc(b1-6)]Man(a1-6)[GlcNAc(b1-2)Man(a1-3)]Man(b1-4)GlcNAc(b1-4)[Fuc(a1-6)]GlcNAc
Procedure, shortened: as §1

[31] = molecular target: GlcNAc(b1-3)Gal(b1-4)GlcNAc
Procedure, shortened: as §1

[32] = molecular target: GlcNAc(b1-3)Gal(b1-4)GlcNAc(b1-6)[Gal(b1-3)]GalNAc
Procedure, shortened: as §1

GlcNAc(b1-4)GlcNAc = molecular target: GlcNAc(b1-4)GlcNAc
Procedure, shortened: as §1

[33] = molecular target: Neu5Ac(a2-3)Gal(b1-3)GlcNAc
Procedure, shortened: as §1

[34] = molecular target: Neu5Ac(a2-3)Gal(b1-3)[GlcNAc(b1-6)]GalNAc
Procedure, shortened: as §1

[35] = molecular target: Neu5Ac(a2-3)Gal(b1-4)GlcNAc
Procedure, shortened: as §1

[36] = molecular target: Neu5Ac(a2-3)Gal(b1-4)GlcNAc(b1-3)Gal(b1-4)GlcNAc(b1-2)Man(a1-3)[Neu5Ac(a2-3)Gal(b1-4)GlcNAc(b1-3)Gal(b1-4)GlcNAc(b1-2)Man(a1-6)]Man(b1-4)GlcNAc(b1-4)GlcNAc
Procedure, shortened: as §1

[37] = molecular target: Neu5Ac(a2-3)Gal(b1-4)GlcNAc(b1-3)Gal(b1-4)GlcNAc(b1-3)Gal(b1-4)GlcNAc(b1-2)Man(a1-3)[Neu5Ac(a2-3)Gal(b1-4)GlcNAc(b1-3)Gal(b1-4)GlcNAc(b1-3)Gal(b1-4)GlcNAc(b1-2)Man(a1-6)]GalNAc
Procedure, shortened: as §1

[38] = molecular target: Neu5Ac(a2-3)Gal(b1-4)[Fuc(a1-3)]GlcNAc(b1-6)[Neu5Ac(a2-3)Gal(b1-3)]GalNAc
Procedure, shortened: as §1

[39] = molecular target: Neu5Ac(a2-6)Gal(b1-4)GlcNAc
Procedure, shortened: as §1

[40] = molecular target: Neu5Ac(a2-6)Gal(b1-4)GlcNAc(b1-2)Man(a1-3)[Neu5Ac(a2-3)Gal(b1-4)GlcNAc(b1-2)Man(a1-6)]Man(b1-4)GlcNAc(b1-4)GlcNAc
Procedure, shortened: as §1

[41] = molecular target: Neu5Ac(a2-6)Gal(b1-4)GlcNAc(b1-3)Gal(b1-3)GlcNAc
Procedure, shortened: as §1

[42] = molecular target: Neu5Ac(a2-6)GlcNAc(b1-4)GlcNAc(b1-4)GlcNAc
Procedure, shortened: as §1

[43] = molecular target: Neu5Ac(a2-8)Neu5Ac(a2-3)[GalNAc(b1-4)]Gal(b1-4)Glc
Procedure, shortened: as §1

B1: SJA (Sophora japonica) (protein)
chain: FLGLFNSGGYSSSYQIVAVEFDTYINEWDPKTRHIGIDINSINSTKTVTWGWENGEVAIVLISYKAATETLTVSLTYPSSQTSYILSAAVDLKSILPEWVRIGF
- glycan array binding signal (z-score) [1]: -0.155
- glycan array binding signal (z-score) [2]: -0.175
- glycan array binding signal (z-score) [3]: 4.34
- glycan array binding signal (z-score) [4]: 2.19
- glycan array binding signal (z-score) [5]: 4.98
- glycan array binding signal (z-score) [6]: 0.012
- glycan array binding signal (z-score) [7]: 6.46
- glycan array binding signal (z-score) [8]: -0.406
- glycan array binding signal (z-score) [9]: -0.202
- glycan array binding signal (z-score) [10]: 0.248
- glycan array binding signal (z-score) [11]: -0.199
- glycan array binding signal (z-score) [12]: -0.248
- glycan array binding signal (z-score) [13]: -0.061
- glycan array binding signal (z-score) (Gal(a1-3)Gal(b1-4)Glc): -0.143
- glycan array binding signal (z-score) (Gal(a1-4)Gal(b1-4)Glc): -0.134
- glycan array binding signal (z-score) [14]: -0.076
- glycan array binding signal (z-score) [15]: -0.007
- glycan array binding signal (z-score) [16]: -0.337
- glycan array binding signal (z-score) [17]: -0.334
- glycan array binding signal (z-score) [18]: -0.148
- glycan array binding signal (z-score) [19]: 2.39
- glycan array binding signal (z-score) [20]: 2.24
- glycan array binding signal (z-score) [21]: -0.118
- glycan array binding signal (z-score) (Gal3S4S(b1-4)GlcNAc): -0.23
- glycan array binding signal (z-score) [22]: -0.341
- glycan array binding signal (z-score) [23]: -0.186
- glycan array binding signal (z-score) (GalNAc(b1-4)GlcNAc): 3.38
- glycan array binding signal (z-score) [24]: 2.46
- glycan array binding signal (z-score) [25]: 8.25
- glycan array binding signal (z-score) (GalNAc(b1-4)GlcNAc6S): 3.05
- glycan array binding signal (z-score) (GlcA(b1-6)Gal): -0.111
- glycan array binding signal (z-score) [26]: -0.15
- glycan array binding signal (z-score) [27]: -0.229
- glycan array binding signal (z-score) [28]: -0.192
- glycan array binding signal (z-score) [29]: -0.255
- glycan array binding signal (z-score) [30]: -0.375
- glycan array binding signal (z-score) [31]: -0.101
- glycan array binding signal (z-score) [32]: -0.24
- glycan array binding signal (z-score) (GlcNAc(b1-4)GlcNAc): -0.142
- glycan array binding signal (z-score) [33]: -0.139
- glycan array binding signal (z-score) [34]: -0.156
- glycan array binding signal (z-score) [35]: -0.241
- glycan array binding signal (z-score) [36]: 0.783
- glycan array binding signal (z-score) [37]: 3.51
- glycan array binding signal (z-score) [38]: -0.056
- glycan array binding signal (z-score) [39]: -0.22
- glycan array binding signal (z-score) [40]: -0.178
- glycan array binding signal (z-score) [41]: -0.207
- glycan array binding signal (z-score) [42]: -0.288
- glycan array binding signal (z-score) [43]: -0.232
